# Laboratory results as given in PubChem BioAssay.
# Unmarked numbers belong to inactive results. Entries that show only a call come without a potency. For some of these results: Potency and affinity values are given separately. Activity calls are given as the source filed them. Unless noted, the rule behind the calls is not given here.
# Legend:
# [1] = antimalarial activity against Dd2 strain (AID 2302;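 active = growth inhibition above 50% at the single 2 µM test dose, taken to imply half-maximal potency below 2 µM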); conditions: P. falciparum Dd2 in RBCs, LDH growth readout, 72 h; at 2 µM; active compounds read high
# [2] = HepG2 cytotoxicity, primary screen, cytotoxicity control for P. falciparum antimalarial project, cell-based, ATP luminescence (AID 2303;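 active = inhibition above 50%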); conditions: HepG2 viability, 24-48 h, at 10 µM, active compounds read high
# [3] = target: L-lactate dehydrogenase (Plasmodium falciparum (isolate CDC / Honduras)) (UniProt Q27743); assay: PfLDH activity inhibition – cell lysate, 3D7 strain, counter-screen for P. falciparum growth inhibition project (AID 2304); conditions: P. falciparum 3D7 crude extract, LDH APAD/NBT absorbance; at 2 µM; active compounds read high
# Sequence of L-lactate dehydrogenase (Plasmodium falciparum (isolate CDC / Honduras)) (Q27743 whole entry, looked up): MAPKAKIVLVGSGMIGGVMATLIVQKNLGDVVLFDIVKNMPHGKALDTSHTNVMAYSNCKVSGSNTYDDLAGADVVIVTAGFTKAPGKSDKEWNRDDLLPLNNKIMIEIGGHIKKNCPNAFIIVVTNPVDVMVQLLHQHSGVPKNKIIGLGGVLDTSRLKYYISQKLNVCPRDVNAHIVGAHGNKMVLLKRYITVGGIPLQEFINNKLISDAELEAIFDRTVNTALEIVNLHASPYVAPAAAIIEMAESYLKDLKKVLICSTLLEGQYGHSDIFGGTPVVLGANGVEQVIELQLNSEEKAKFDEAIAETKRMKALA
# [4] = inhibition of 3D7 malaria parasite growth – strain 3D7 (AID 2306); conditions: P. falciparum 3D7 erythrocytic growth, LDH absorbance, 72 h; at 2 µM; active compounds read high
# [5] = target: Calcium-dependent protein kinase 1 (Plasmodium falciparum (isolate 3D7)) (UniProt P62344); assay: PfCDPK1 kinase inhibitors, biochemical, TCAMS library (AID 1159585; cut-off not given, nearly all actives have IC50 up to about 0.98 µM;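 note: inhibitors leave more ATP so luminescence rises with inhibition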); conditions: recombinant PfCDPK1, Kinase-Glo ATP depletion luminescence
# Sequence of Calcium-dependent protein kinase 1 (Plasmodium falciparum (isolate 3D7)) (P62344 whole entry, looked up): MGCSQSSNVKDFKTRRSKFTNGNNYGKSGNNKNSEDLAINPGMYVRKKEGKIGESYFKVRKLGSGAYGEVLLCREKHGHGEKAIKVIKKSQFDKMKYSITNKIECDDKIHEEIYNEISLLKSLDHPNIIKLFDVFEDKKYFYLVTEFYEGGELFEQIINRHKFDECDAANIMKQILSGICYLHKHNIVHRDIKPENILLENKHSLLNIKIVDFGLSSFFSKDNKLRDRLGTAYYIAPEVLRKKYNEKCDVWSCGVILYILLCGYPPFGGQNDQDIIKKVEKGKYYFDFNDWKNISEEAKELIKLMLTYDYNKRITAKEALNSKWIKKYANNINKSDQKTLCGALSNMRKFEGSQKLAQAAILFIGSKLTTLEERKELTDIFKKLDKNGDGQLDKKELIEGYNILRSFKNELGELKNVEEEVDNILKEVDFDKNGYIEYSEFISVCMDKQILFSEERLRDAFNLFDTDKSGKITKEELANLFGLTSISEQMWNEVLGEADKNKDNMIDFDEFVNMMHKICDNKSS
# [6] = target: Plasmodium falciparum protein kinase 6 (PK6, PF3D7_1337100) (UniProt Q8IDW1); assay: PfPK6 kinase inhibitors, biochemical, TCAMS library (AID 1159586); conditions: recombinant PfPK6, Kinase-Glo ATP depletion luminescence
# Sequence of Plasmodium falciparum protein kinase 6 (PK6, PF3D7_1337100) (Q8IDW1 1-305): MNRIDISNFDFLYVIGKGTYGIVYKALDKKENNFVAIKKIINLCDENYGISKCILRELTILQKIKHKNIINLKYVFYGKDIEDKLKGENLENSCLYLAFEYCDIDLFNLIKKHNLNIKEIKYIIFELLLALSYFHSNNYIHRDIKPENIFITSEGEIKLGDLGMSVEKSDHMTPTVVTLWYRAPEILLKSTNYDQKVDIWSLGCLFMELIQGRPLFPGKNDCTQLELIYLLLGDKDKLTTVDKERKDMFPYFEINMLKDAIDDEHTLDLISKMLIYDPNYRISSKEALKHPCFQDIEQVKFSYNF
# [7] = target: Protein kinase 7 (PK7), Plasmodium falciparum 3D7 (PF3D7_0213400) (UniProt Q7YTF7); assay: inhibition of Plasmodium PK7 catalytic activity – biochemical, TCAMS antimalarial set, Kinase-Glo luminescence (AID 1159587); conditions: recombinant PfPK7, Kinase-Glo ATP depletion luminescence
# Sequence of Protein kinase 7 (PK7), Plasmodium falciparum 3D7 (PF3D7_0213400) (Q7YTF7 1-343): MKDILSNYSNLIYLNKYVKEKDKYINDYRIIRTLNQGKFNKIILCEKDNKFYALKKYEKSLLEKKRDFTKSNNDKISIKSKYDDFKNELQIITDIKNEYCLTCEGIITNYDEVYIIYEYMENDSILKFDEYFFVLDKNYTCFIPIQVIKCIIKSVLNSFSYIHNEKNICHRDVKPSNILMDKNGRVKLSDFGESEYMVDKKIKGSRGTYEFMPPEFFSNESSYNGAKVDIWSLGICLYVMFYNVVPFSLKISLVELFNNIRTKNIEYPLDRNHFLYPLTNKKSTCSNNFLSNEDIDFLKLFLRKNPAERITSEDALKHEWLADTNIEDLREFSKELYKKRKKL
# [8] = target: Calcium-dependent protein kinase 4 (Plasmodium falciparum (isolate 3D7)) (UniProt Q8IBS5); assay: PfCDPK4 kinase inhibitors, biochemical, TCAMS library (AID 1159588; cut-off not given, nearly all actives have IC50 up to about 0.91 µM); conditions: recombinant PfCDPK4, Kinase-Glo ATP depletion luminescence
# Sequence of Calcium-dependent protein kinase 4 (Plasmodium falciparum (isolate 3D7)) (Q8IBS5 whole entry, looked up): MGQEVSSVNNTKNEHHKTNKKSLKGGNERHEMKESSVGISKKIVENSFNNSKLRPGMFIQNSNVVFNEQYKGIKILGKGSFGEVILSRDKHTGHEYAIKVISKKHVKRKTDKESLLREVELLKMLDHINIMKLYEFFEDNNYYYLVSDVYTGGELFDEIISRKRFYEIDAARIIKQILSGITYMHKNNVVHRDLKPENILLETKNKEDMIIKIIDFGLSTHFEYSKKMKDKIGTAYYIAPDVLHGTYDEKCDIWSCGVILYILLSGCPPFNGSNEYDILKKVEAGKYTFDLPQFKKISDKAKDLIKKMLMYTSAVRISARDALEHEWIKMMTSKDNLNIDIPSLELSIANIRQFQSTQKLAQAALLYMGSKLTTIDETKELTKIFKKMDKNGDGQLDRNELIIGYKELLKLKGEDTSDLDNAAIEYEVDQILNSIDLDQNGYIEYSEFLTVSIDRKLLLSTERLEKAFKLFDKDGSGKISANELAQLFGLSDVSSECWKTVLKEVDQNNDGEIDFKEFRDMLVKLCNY
Structure (SMILES),growth inhibition [1],inhibition [2],inhibition [3] [%],growth inhibition [4],outcome [5],outcome [6],outcome [7],outcome [8]
CC(C)CNCc1cccc(-c2ccc(CN(C(=O)Nc3ccccc3)C3CCN(Cc4ccccc4)CC3)cc2)c1,61% (active),41%,-2,101% (active),inactive,inactive,inactive,inactive
CCOC(=O)c1ccc(CC(C)NCC(O)c2cccc(C(F)(F)F)c2)cc1 (centres undefined),98% (active),5%,-9,100% (active),inactive,inactive,inactive,inactive
CCCCC/C=C/C(=O)NC1CCC(CN2CCC(c3c[nH]c4ccccc34)CC2)CC1 (centres undefined),11%,19%,-1,87% (active),inactive,inactive,inactive,inactive
COc1cc(NCCCNC(=O)c2cn(Cc3ccccc3)c3ccccc23)nc2ccccc12,66% (active),13%,0,101% (active),inactive,inactive,inactive,inactive
O=C(CC1CCCC1)N(CC1CCN(Cc2ccc(C(F)(F)F)cc2)CC1)c1ccc(N2CCOCC2)c(F)c1,97% (active),10%,-1,92% (active),inactive,inactive,inactive,inactive
O=C(NC1CCC(CN2CCC(c3c[nH]c4ccccc34)CC2)CC1)c1cc2ccccc2o1 (centres undefined),14%,34%,4,94% (active),inactive,inactive,inactive,inactive
CN1CC[C@H](N(Cc2ccccc2F)c2ccc(C#N)c(Cl)c2)C1,68% (active),18%,-6,88% (active),inactive,inactive,inactive,inactive
O=C(/C=C/c1ccc(Cl)c(Cl)c1)N(Cc1ccccc1)C1CCC(CN2CCC(c3c[nH]c4ccccc34)CC2)CC1 (centres undefined),59% (active),37%,-6,101% (active),inactive,inactive,inactive,inactive
COc1ccc2c(c1)[nH]c1c(C=Cc3ccccc3)nccc12,6%,19%,7,91% (active),inactive,inactive,inactive,inactive
O=C1c2ccccc2CCC1CCN1CC=C(c2c[nH]c3ccccc23)CC1 (centres undefined),83% (active),5%,7,89% (active),inactive,inactive,inactive,inactive
O=[N+]([O-])c1ccc(Oc2c(Cl)cc(S(=O)(=O)N3CCC(CN4CCC(c5c[nH]c6ccccc56)CC4)CC3)cc2Cl)c(Cl)c1,83% (active),43%,-1,100% (active),inactive,inactive,inactive,inactive
CC(Cc1ccc(Oc2ccccc2)cc1)NCC(O)c1cccc(C(F)(F)F)c1 (centres undefined),99% (active),16%,4,98% (active),inactive,inactive,inactive,inactive
Cc1[nH]c2cc(Cl)ccc2c1C1=CCN(CCN2CCOc3c(Br)cccc3C2=O)CC1,58% (active),1%,4,90% (active),inactive,inactive,inactive,inactive
CC[C@H]1CN2CC[C@H]1C[C@H]2[C@H](O)c1cc(-c2ccc(Cl)c(Cl)c2)nc2ccc(OC)cc12,99% (active),17%,6,98% (active),inactive,inactive,inactive,inactive
CC(Cc1ccc(OC2CCCCC2)cc1)NCC(O)c1cccc(Cl)c1 (centres undefined),99% (active),66% (active),-4,99% (active),inactive,inactive,inactive,inactive
O=C(/C=C/c1ccc(Cl)c(Cl)c1)NC1CCC(N2CCC(c3c[nH]c4ccccc34)CC2)CC1 (centres undefined),69% (active),41%,7,100% (active),inactive,inactive,inactive,inactive
CC(C)CNCc1cccc(-c2cccc(CN(C(=O)Nc3ccccc3)C3CCN(Cc4ccccc4)CC3)c2)c1,89% (active),31%,3,102% (active),inactive,inactive,inactive,inactive
CCCCCC(C)C(C)c1cc(O)c2c(c1)OC(C)(C)c1cnccc1-2 (centres undefined),74% (active),7%,-3,94% (active),inactive,inactive,inactive,inactive
CC(Cc1ccc(OCCCCOc2ccccc2)cc1)NCCc1ccccc1Cl (centres undefined),58% (active),100% (active),1,97% (active),inactive,inactive,inactive,inactive
Cc1cc(N(C)C2CCN(C)CC2)nc(Nc2ccc(Cl)cc2)n1,90% (active),15%,-6,98% (active),inactive,inactive,inactive,inactive
CN(C)c1cccc(CN2CC=C(c3c[nH]c4ccc(Cl)cc34)CC2)c1,87% (active),40%,3,93% (active),inactive,inactive,inactive,inactive
CCN(Cc1ccccc1)CC(O)c1ccc(Cl)c(Cl)c1 (centres undefined),71% (active),2%,1,96% (active),inactive,inactive,inactive,inactive
O=C(c1ccccc1)[C@H]1C[C@@H]1CN1CC=C(c2c[nH]c3ccccc23)CC1,73% (active),4%,-6,95% (active),inactive,inactive,inactive,inactive
